This is one part of a sample in which hits are shown more often than they occur.
HIV RNase H inh-1: blocks HIV-1 RNase H cleavage of RNA/DNA duplex; P04585; RT-RNase H RNA/DNA duplex cleavage, fluorescence; inhibition, % at 10 µM; actives 1.9% (n = 65,000); in the data active = inhibition above about 50%
HIV RNase H inh-2: confirmation of HIV-1 reverse transcriptase RNase H inhibitors. actives 39% (n = 1,000). Recombinant RT RNase H, fluorescent RNA/DNA duplex cleavage. shares compounds with HIV RNase H inh-1. inhibition, % at 10 µM; in the data active = inhibition above about 48%; inconclusive = no clear call, values can overlap the other calls
Large screens that a line does not name were inactive (follow-up assays come after a bar, where shown).

CC1(C)CC(c2csc(N)n2)CCO1 (centres undefined)	none
Cc1ccc(/C=C/C2=Cc3c(sc(NC(=O)CSc4n[nH]c(N)n4)c3C#N)C(C)(C)C2)o1	HIV RNase H inh-1 96 | HIV RNase H inh-2 67
c1ccc(-n2ncc3c2ncn2nc(-c4ccco4)nc32)cc1	HIV RNase H inh-1 60 | HIV RNase H inh-2 68
CCN(CC)C(=O)CSc1ccccc1N	none
CC1=C(SCCC#N)S/C(=C2\SC(C)=C(SCCC#N)S2)S1	HIV RNase H inh-1 72 | HIV RNase H inh-2 65
CCOc1ccc(NC(=O)CSc2nnc(COc3c(C)cccc3C)o2)cc1	none
Cc1c(C(=O)O)sc2nc3n(c(=O)c12)CCC(C)CC3 (centres undefined)	none
O=C(c1ccc2c(c1)OCO2)N1CCN(c2ccccc2)CC1	none
O=C(CCn1c(=O)oc2ccccc21)Nc1ccc2c(c1)OCCO2	none
CC1Cc2ccccc2N1C(=O)CCn1c(=O)sc2ccccc21 (centres undefined)	none
COc1cccc(/C=N/n2cncn2)c1OCC#N	none
Cc1ccc2nc(NC(=O)CN(C)S(=O)(=O)c3cccc4nsnc34)sc2c1	HIV RNase H inh-1 51 | HIV RNase H inh-2 inactive
CC(C)Sc1nc2c(c(=O)[nH]c(=O)n2C)n1Cc1ccc(Cl)cc1	none
N#CC1=C(N)SC(N)=C(C#N)C1C1CC=CCC1 (centres undefined)	none
CCOC(=O)c1sc2nc(SCC#N)n(CCCN3CCCC3=O)c(=O)c2c1C	none
OCn1ncn(-c2ccccc2)c1=S	none
CC(=O)OC(/C(O)=C(\C#N)c1nc2ccccc2[nH]1)c1ccccc1 (centres undefined)	none
COc1ccccc1N1CCN(C(=O)CSc2nc3ccccc3c(=O)n2CC2CCCO2)CC1 (centres undefined)	none
COCCCn1c(SCC(=O)OC2CCCCC2)nnc1-c1ccco1	none
C=CCOc1nc2c(c(=O)n(Cc3ccc(Cl)cc3)c(=O)n2C)n1C	none
CCCc1[nH]nc2c1C(CCc1ccccc1)C(C#N)=C(N)O2 (centres undefined)	none
CC(C)Cn1c(SCC(=O)NC(=O)Nc2ccc3c(c2)OCCO3)nc2ccccc2c1=O	HIV RNase H inh-1 92 | HIV RNase H inh-2 54
O=C(NCC(c1cccnc1)N1CCN(c2ccccc2F)CC1)c1cccc(Cl)c1 (centres undefined)	none
COC(=O)CCCCCC(CCC(=O)OC)NC(C)=O (centres undefined)	none
Cc1ccc2nc(NC(=O)CSc3nc4c(c(=O)n3C)SC(C)C4)sc2c1 (centres undefined)	HIV RNase H inh-1 79 | HIV RNase H inh-2 inactive
O=C(Cc1ccc(Cl)cc1)NCC(=O)N1CCCC1	none
C=CCNS(=O)(=O)c1ccc2nsnc2c1	none
CCSc1nc2c(c(=O)[nH]c(=O)n2C)n1C	none
CCOC(=O)c1c(NC(=O)CSc2n[nH]c(N)n2)sc(CC)c1C	none
Cn1c(=O)c2cc(S(=O)(=O)N3CCC(c4ccccc4)CC3)ccc2n(C)c1=O	none
COCCCN=C(c1ccco1)n1c(=S)nc(-c2ccco2)n(CCCOC)c1=S	HIV RNase H inh-1 63 | HIV RNase H inh-2 inactive
O=C(COc1ccc(Cl)cc1)Nc1nnc(-c2ccc3c(c2)CCCC3)o1	HIV RNase H inh-1 87 | HIV RNase H inh-2 67
CCOC(=O)C1=C(N)OC2=C(C(=O)CCC2)C1c1ccccc1OCC (centres undefined)	none
CCC(C)c1ccc(O)c(NC(=O)c2cncc(Br)c2)c1 (centres undefined)	none
COc1cc(NC(=O)c2cc(C(C)C)on2)cc(OC)c1OC	none
Cc1cc(-n2c(C)cc(C(=O)CSc3ccc4c(c3)OCCO4)c2C)no1	none
O=c1[nH]c2cc3c(cc2cc1C(c1nnnn1C1CCCC1)N1CCSCC1)OCCO3 (centres undefined)	HIV RNase H inh-1 61 | HIV RNase H inh-2 inactive
Cc1ccc(Cn2c(SCC(C)C)nc3c2c(=O)[nH]c(=O)n3C)cc1	HIV RNase H inh-1 87 | HIV RNase H inh-2 58
C=CCSc1nc2c(c(=O)[nH]c(=O)n2C)n1Cc1ccc(C)cc1	HIV RNase H inh-1 84 | HIV RNase H inh-2 inactive
O=C(Nc1cnn(Cc2ccc(Cl)cc2)c1)c1cnccn1	none
Cc1nn(-c2ccccc2)c(=S)n1-c1ccccc1	none
Cc1ccc(C)c(NC(=O)CSc2nc3c(c(=O)n2C)SC(C)C3)c1 (centres undefined)	none
CC1CCN(S(=O)(=O)c2ccc(NC(=O)CN3CCN(c4ccccc4)CC3)cc2)CC1	none
COC(=O)C1=C(C)OC(N)=C(C#N)C1c1ccccc1 (centres undefined)	none
COC(=O)CCC(=O)N1CCc2cc(S(=O)(=O)N3CCN(c4ccccc4Cl)CC3)ccc21	none
CC(=O)Nc1cccc(NC(=O)C2CCCN2C(=O)Nc2ccccc2C)c1 (centres undefined)	none
c1ccc2c(c1)CCN(c1nc3cc4c(cc3s1)OCO4)C2	none
CCC1(CC)C(=O)NC(=O)NC1=NCCc1c[nH]c2ccccc12	none
Cc1sc2nc(C3CC3)nc(NCCNS(C)(=O)=O)c2c1C	none
c1ccc(Cn2nnc3c(N4CCC5(CC4)OCCO5)ncnc32)cc1	none
CN(Cc1cccs1)S(=O)(=O)c1cccs1	none
O=C1CC(Cc2ccccc2)C(=O)N1CCCn1ccnc1 (centres undefined)	none
Cc1ccc(Cn2c(N3CCCCCC3)nc3c2c(=O)[nH]c(=O)n3C)cc1	none
O=C(CCNS(=O)(=O)c1cccs1)N1CCc2ccccc2C1	none
Cc1cc(C)n(CCc2nc3c4ccccc4nc(SCc4ccc(C#N)cc4)n3n2)n1	none
CC1CCN(S(=O)(=O)c2ccc(NC(=O)CN3CCN(C)CC3)cc2)CC1	none
COC(=O)c1c(NC(=O)CN2CCC(C)CC2)c2c(C)cccc2n1C	none
CCOC(=O)c1c(NC(=O)CSc2nnc(CNc3ccc(OC)cc3)n2C)sc(C)c1C	none
N#CC1=C(N)SC(N)=C(C#N)C1c1c(Cl)cccc1Cl	none
Cc1cc(NC(=O)CSc2ccc3nnc(-c4cccs4)n3n2)no1	none
COC(=O)c1ccc(NC(=O)CSc2nnc(COc3ccc4c(c3)CCCC4)o2)cc1	HIV RNase H inh-1 75 | HIV RNase H inh-2 inactive
CCOC(=O)C1CCCN(C(=O)CNC(=O)Cn2ccc3ccccc3c2=O)C1 (centres undefined)	none
CCOc1cc(C2NC(=O)NC(C)=C2C(=O)OCc2ccccc2)ccc1O (centres undefined)	none
Cc1noc(/C=C/N(C)C)c1S(=O)(=O)N1CCC(C(=O)O)CC1	none
COC(=O)c1c(NC(=O)CSc2n[nH]c(N)n2)sc(C)c1C	none
COc1ccc(OC)c(C2=NOC(C(=O)Nc3cccc(C(C)=O)c3)C2)c1 (centres undefined)	none
Cn1c(NCCCN2CCOCC2)nc2c1c(=O)n(Cc1ccc(Cl)c(Cl)c1)c(=O)n2C	none
C=CCn1c(SCc2ccc(Cl)cc2)nc2c1c(=O)[nH]c(=O)n2C	none
CC1=C(C(=O)OCC2CCCO2)C(c2ccncc2)C2=C(CC(C)(C)CC2=O)N1 (centres undefined)	none
CC(C)CCn1c(CN2CCN(c3cccc(Cl)c3)CC2)nc2c1c(=O)n(C)c(=O)n2C	none
C/C(Cl)=C/CSc1nc2c(c(=O)[nH]c(=O)n2C)n1C(C)C	none
Cc1ccc(CNC(=O)c2coc(=O)c3ccccc23)o1	none
COC(=O)c1ccc(Oc2c(C)oc3c(CN4CCN(C)CC4)c(O)ccc3c2=O)cc1	none
O=C(NCC(=O)N(c1ccc2c(c1)OCCO2)C(C(=O)NC1CCCC1)c1ccco1)c1ccco1 (centres undefined)	none
Cc1cccc2cc(C(c3nnnn3C3CCCC3)N3CCOCC3)c(=O)[nH]c12 (centres undefined)	none
CC(C)c1ccc(O)c(N)c1	HIV RNase H inh-1 58 | HIV RNase H inh-2 inactive
Cn1c(Cn2c(=O)sc3ccccc32)nnc1SCC(=O)NCc1ccccc1Cl	none
CC(=O)N1CCc2cc(S(=O)(=O)NCCC3=CCCCC3)ccc21	none
CN(C)c1ccc(NC(=O)Cn2ncn3c(cc4ccccc43)c2=O)cc1	none
COc1cc(NC(=O)c2cnn3c(C)cc(C)nc23)c(OC)cc1Cl	none
